The nature of test [1]: antimalarial activity against Dd2 strain (AID 2302;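 active means growth inhibition above 50% at the single 2 µM test dose, taken to imply half-maximal potency below 2 µM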;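 further: 0% = DMSO untreated growth and 100% = chloroquine plus artemisinin killed control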). Particulars: P. falciparum Dd2 in RBCs, LDH growth readout, 72 h; at 2 µM; active compounds read high.
Test [2] can be described thus: human hepatoma cell viability loss – ATP luminescence, cytotoxicity control for P. falciparum antimalarial project, primary screen (AID 2303;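 active means inhibition above 50%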;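 further: 0% = DMSO wells and 100% = digitonin-killed cells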). Conditions: HepG2 viability, 24-48 h, at 10 µM, active compounds read high.
Test [3] deals with L-lactate dehydrogenase (Plasmodium falciparum (isolate CDC / Honduras)) (UniProt Q27743). In words: PfLDH activity inhibition – cell lysate, 3D7 strain, counter-screen for P. falciparum growth inhibition project (AID 2304).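 Further: 0% = vehicle and 100% = reference inhibitor.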 Conditions: P. falciparum 3D7 crude extract, LDH APAD/NBT absorbance; at 2 µM; active compounds read high. Background: A counterscreen serves to expose hits that act by an unwanted route or on another target.
L-lactate dehydrogenase (Plasmodium falciparum (isolate CDC / Honduras)), sequence (Q27743 whole entry, looked up): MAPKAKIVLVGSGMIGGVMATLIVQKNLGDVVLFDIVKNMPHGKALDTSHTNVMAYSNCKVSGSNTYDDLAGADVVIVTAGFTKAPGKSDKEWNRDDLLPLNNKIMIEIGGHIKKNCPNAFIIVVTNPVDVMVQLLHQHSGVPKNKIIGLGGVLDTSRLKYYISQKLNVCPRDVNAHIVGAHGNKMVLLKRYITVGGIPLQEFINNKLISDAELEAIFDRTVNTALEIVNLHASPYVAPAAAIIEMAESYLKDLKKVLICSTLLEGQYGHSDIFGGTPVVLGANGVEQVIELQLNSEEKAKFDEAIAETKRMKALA

Test [4] is described as follows: inhibition of 3D7 malaria parasite growth – strain 3D7 (AID 2306).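 Further: 0% = DMSO wells and 100% = chloroquine plus artemisinin control wells.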 Particulars: P. falciparum 3D7 erythrocytic growth, LDH absorbance, 72 h; at 2 µM; active compounds read high.
For test [5], the target named is Calcium-dependent protein kinase 1 (Plasmodium falciparum (isolate 3D7)) (UniProt P62344). In words: PfCDPK1 kinase inhibitors, biochemical, TCAMS library (AID 1159585; cut-off not given, nearly all actives have IC50 up to about 0.98 µM;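 further: inhibitors leave more ATP so luminescence rises with inhibition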). Conditions: recombinant PfCDPK1, Kinase-Glo ATP depletion luminescence. In general terms: In Kinase-Glo more light means more ATP remaining.
Calcium-dependent protein kinase 1 (Plasmodium falciparum (isolate 3D7)), sequence (P62344 whole entry, looked up): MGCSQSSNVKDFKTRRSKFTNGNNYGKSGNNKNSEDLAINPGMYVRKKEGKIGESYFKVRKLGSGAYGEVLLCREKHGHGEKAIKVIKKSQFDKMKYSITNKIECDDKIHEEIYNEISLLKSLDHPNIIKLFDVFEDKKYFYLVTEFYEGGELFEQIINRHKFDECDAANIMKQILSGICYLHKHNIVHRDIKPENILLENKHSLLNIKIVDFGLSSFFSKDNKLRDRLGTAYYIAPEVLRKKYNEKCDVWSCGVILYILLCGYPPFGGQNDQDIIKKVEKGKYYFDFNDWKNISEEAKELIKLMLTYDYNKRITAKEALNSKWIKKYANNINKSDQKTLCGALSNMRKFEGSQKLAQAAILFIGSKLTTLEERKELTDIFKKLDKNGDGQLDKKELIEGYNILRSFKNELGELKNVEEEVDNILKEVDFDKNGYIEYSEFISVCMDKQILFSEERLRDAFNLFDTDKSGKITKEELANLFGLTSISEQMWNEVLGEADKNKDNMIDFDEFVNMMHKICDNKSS
For test [6], the target named is Plasmodium falciparum protein kinase 6 (PK6, PF3D7_1337100) (UniProt Q8IDW1). In words: PfPK6 kinase inhibitors, biochemical, TCAMS library (AID 1159586). Particulars: recombinant PfPK6, Kinase-Glo ATP depletion luminescence.
Plasmodium falciparum protein kinase 6 (PK6, PF3D7_1337100), sequence (Q8IDW1 1-305): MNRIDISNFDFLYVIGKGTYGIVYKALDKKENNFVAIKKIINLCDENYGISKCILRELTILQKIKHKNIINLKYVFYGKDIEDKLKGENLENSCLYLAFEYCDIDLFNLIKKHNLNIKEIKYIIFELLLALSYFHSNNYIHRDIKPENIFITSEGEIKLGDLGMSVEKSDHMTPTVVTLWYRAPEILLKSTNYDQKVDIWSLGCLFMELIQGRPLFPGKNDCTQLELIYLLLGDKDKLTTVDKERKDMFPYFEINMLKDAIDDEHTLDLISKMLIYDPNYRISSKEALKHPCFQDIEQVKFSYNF
Test [7] deals with Protein kinase 7 (PK7), Plasmodium falciparum 3D7 (PF3D7_0213400) (UniProt Q7YTF7). The test can be described thus: inhibition of Plasmodium PK7 catalytic activity – biochemical, TCAMS antimalarial set, Kinase-Glo luminescence (AID 1159587). Particulars: recombinant PfPK7, Kinase-Glo ATP depletion luminescence.
Protein kinase 7 (PK7), Plasmodium falciparum 3D7 (PF3D7_0213400), sequence (Q7YTF7 1-343): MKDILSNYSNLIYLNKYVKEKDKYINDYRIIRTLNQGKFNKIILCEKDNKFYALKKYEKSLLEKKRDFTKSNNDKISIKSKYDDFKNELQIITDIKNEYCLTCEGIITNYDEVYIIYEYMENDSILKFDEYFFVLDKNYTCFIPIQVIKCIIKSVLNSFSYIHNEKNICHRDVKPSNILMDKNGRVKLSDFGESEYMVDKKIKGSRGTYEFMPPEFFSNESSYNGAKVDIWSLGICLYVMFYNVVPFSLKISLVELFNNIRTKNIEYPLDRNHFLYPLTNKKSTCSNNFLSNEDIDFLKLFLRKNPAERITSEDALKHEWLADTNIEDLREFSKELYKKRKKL
Test [8] concerns the target Calcium-dependent protein kinase 4 (Plasmodium falciparum (isolate 3D7)) (UniProt Q8IBS5). In words: PfCDPK4 kinase inhibitors, biochemical, TCAMS library (AID 1159588; cut-off not given, nearly all actives have IC50 up to about 0.91 µM). Particulars: recombinant PfCDPK4, Kinase-Glo ATP depletion luminescence.

Growth inhibition, inhibition and outcome data for 19 compounds are collected here from PubChem BioAssay.

A number with no mark means an inactive call. For some assays here: Entries with a potency or affinity are not part of this list. Calls of active or inactive are those of the source. Unless noted, how the calls were made is not given here.

The inhibition is the drop in the measured response relative to a control, in per cent.

Calcium-dependent protein kinase 4 (Plasmodium falciparum (isolate 3D7)), sequence (Q8IBS5 whole entry, looked up): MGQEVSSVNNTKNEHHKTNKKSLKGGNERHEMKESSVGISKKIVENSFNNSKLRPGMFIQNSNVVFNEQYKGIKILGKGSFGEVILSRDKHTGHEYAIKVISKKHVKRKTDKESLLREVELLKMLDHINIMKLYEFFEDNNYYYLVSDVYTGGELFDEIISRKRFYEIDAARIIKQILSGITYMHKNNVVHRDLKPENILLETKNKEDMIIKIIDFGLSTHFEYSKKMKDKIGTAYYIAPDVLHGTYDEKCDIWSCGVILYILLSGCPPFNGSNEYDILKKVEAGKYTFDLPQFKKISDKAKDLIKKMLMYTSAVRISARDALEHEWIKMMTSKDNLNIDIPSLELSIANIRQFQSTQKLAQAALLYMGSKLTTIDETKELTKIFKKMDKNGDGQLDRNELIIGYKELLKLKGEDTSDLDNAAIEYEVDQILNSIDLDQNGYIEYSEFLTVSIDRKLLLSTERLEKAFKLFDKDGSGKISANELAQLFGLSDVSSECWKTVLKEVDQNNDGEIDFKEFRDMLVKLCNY

Take `OCCN1CCN(c2ccc(Nc3ccnc4cc5ccccc5cc34)cc2)CC1`: the growth inhibition in test [1] and in test [4] was 100% (active) in each case. Further, the inhibition in test [2] is 98% (active); in test [3], -1%. Further, the result in test [5], in test [6], in test [7] and in test [8] was inactive.
As for `Cc1cccc2[nH]c(-c3ccc(-c4ccc(CN5CCCC(N)C5)cc4)cc3)nc12` (configuration not stated), the growth inhibition in test [1] is 101% (active); in test [4], 99% (active). The figures for the inhibition in test [2] and in test [3] were 33% and -3%, respectively. Besides, the result in test [5], in test [6], in test [7] and in test [8] was inactive.
In the case of `COCCN(C)CCCOc1cc2c(cc1OC)ncn2-c1cc(OCc2ccccc2C(F)(F)F)c(C(N)=O)s1`, the figures for the growth inhibition in test [1] and in test [4] were 49% and 98% (active), respectively. The inhibition is 24% in test [2] and 2% in test [3]. The result in test [5], in test [6], in test [7] and in test [8] was inactive.
As to `NC1=NC2(CCCCC2)N(OCCCCCCN2C(=O)c3ccccc3C2=O)C(N)=N1`, the results for the growth inhibition in test [1] and in test [4] were 16% and 98% (active), respectively. Besides, the inhibition was 20% in test [2] and 1% in test [3]. Further, the outcome in test [5], in test [6], in test [7] and in test [8] was inactive.
As to `CC1CN(S(=O)(=O)c2ccc(NC(=O)c3cc(-c4ccccc4O)n[nH]3)cc2)CC(C)O1` (configuration not stated), the growth inhibition was 93% (active) in test [1] and 97% (active) in test [4]. For the same compound, the results for the inhibition in test [2] and in test [3] were 21% and 1%, respectively. For the same compound, the outcome in test [5], in test [6], in test [7] and in test [8] was inactive.
Turning to `O=C(Nc1ccc(-c2cccc(-c3nc4ccccc4[nH]3)c2)cc1)N[C@@H]1C[C@H]1c1ccccc1`, the growth inhibition in test [1] is 6%; in test [4] it was 84% (active). Besides, the inhibition is 63% (active) in test [2] and -2% in test [3]. The result in test [5], in test [6], in test [7] and in test [8] was inactive.
As for `CO/C(=C\C=C\c1cc2cc(Cl)c(Cl)cc2[nH]1)C(=O)NCCCN1CCN(C2CCCCC2)CC1`, the growth inhibition was 97% (active) in test [1] and 99% (active) in test [4]. Also, the inhibition in test [2] was 60% (active); in test [3] it was -3%. Moreover, the result in test [5], in test [6], in test [7] and in test [8] was inactive.
`CCOC(=O)c1cn(CC)c2cc(N(C)CCc3ccc(OC)c(OC)c3)c(F)cc2c1=O`: the growth inhibition in test [1] is 96% (active); in test [4], 92% (active). For the same compound, the inhibition is 9% in test [2] and 4% in test [3]. The outcome in test [5], in test [6], in test [7] and in test [8] was inactive.
Regarding `Cc1cccn2c(=O)c3cc(C(=O)NCCc4ccccc4)c(=N)n(CCCOC(C)C)c3nc12`, the figures for the growth inhibition in test [1] and in test [4] were 40% and 101% (active), respectively. Besides, the inhibition in test [2] was 19%; in test [3], -3%. Further, the result in test [5], in test [6], in test [7] and in test [8] was inactive.
`N#Cc1cccc(NC(=O)NC2CCN(CCCCCNC(=O)/C=C/c3ccc(Cl)c(Cl)c3)CC2)c1`: the growth inhibition in test [1] was 7%; in test [4] it was 100% (active). For the same compound, the inhibition is 31% in test [2] and 0% in test [3]. Besides, the result in test [5], in test [6], in test [7] and in test [8] was inactive.
Regarding `COc1cc2nccc(Nc3ccc(OCc4ccc(NC(C)=O)cc4)cc3)c2cc1OC`, the figures for the growth inhibition in test [1] and in test [4] were 95% (active) and 101% (active), respectively. Moreover, the inhibition in test [2] was 24%; in test [3], 3%. The outcome in test [5], in test [6], in test [7] and in test [8] was inactive.
On to `Cc1cc(NC(=O)c2ccc(-c3ccccc3)cc2)no1`, for which the growth inhibition was 57% (active) in test [1] and 83% (active) in test [4]. The inhibition in test [2] is 5%; in test [3] it was 0%. The result in test [5], in test [6], in test [7] and in test [8] was inactive.
As for `Cc1ccc(CNC(=O)[C@H](Cc2ccccc2)Nc2cc(C)nc(NCc3ccccc3C)n2)cc1`, the values for the growth inhibition in test [1] and in test [4] were 50% (active) and 97% (active), respectively. The inhibition in test [2] is 23%; in test [3], 0%. Further, the outcome in test [5], in test [6], in test [7] and in test [8] was inactive.
On to `O=C(Nc1ccnc(-c2cccnc2)n1)c1cc(C(F)(F)F)cc(C(F)(F)F)c1`, for which the growth inhibition in test [1] was 12%; in test [4], 95% (active). Besides, the figures for the inhibition in test [2] and in test [3] were 22% and -4%, respectively. In addition, the result in test [5], in test [6], in test [7] and in test [8] was inactive.
In the case of `NC(N)=NC(=O)Nc1cc(Cl)c(Cl)c(C(F)(F)F)c1`, the growth inhibition is 99% (active) in test [1] and 100% (active) in test [4]. Besides, the results for the inhibition in test [2] and in test [3] were 6% and -5%, respectively. Further, the result in test [5], in test [6], in test [7] and in test [8] was inactive.
On to `Cc1cn(CC(=O)Nc2cccc(-c3cccc(-c4nc5ccc(C(F)(F)F)cc5[nH]4)c3)c2)c(=O)[nH]c1=O`, for which the results for the growth inhibition in test [1] and in test [4] were 51% (active) and 92% (active), respectively. In addition, the values for the inhibition in test [2] and in test [3] were 15% and -1%, respectively. Also, the outcome in test [5], in test [6], in test [7] and in test [8] was inactive.
Take `Cc1c(CN2CCC(N3CCC(C(=O)NC4CC4)CC3)CC2)[nH]c2c(Cl)cccc12`: the values for the growth inhibition in test [1] and in test [4] were 3% and 92% (active), respectively. The values for the inhibition in test [2] and in test [3] were 22% and 1%, respectively. Moreover, the outcome in test [5], in test [6], in test [7] and in test [8] was inactive.
For `CCCN(CCC)CCCCC(C)Nc1c2ccc(Cl)cc2nc2ccc(OC)cc12` (configuration not stated), the values for the growth inhibition in test [1] and in test [4] were 100% (active) and 102% (active), respectively. Further, the figures for the inhibition in test [2] and in test [3] were 42% and -2%, respectively. Further, the outcome in test [5], in test [6], in test [7] and in test [8] was inactive.
Consider `Oc1ccc(CCCNc2nc(NCc3ccccc3-c3ccccc3)nc(N3CCNCC3)n2)cc1`, for which the growth inhibition in test [1] was 48%; in test [4] it was 94% (active). Also, the values for the inhibition in test [2] and in test [3] were 39% and 5%, respectively. For the same compound, the result in test [5], in test [6], in test [7] and in test [8] was inactive.
